Source: PubChem BioAssay (Tox21)
“And” between values parts separate entries of the source, which are not always exact repeats. Equal entries are not always repeated. Results filed as inconclusive are left out. Entries that show only a call come without a potency. Some structures have more than one record in an assay (separate samples or runs), and their calls can disagree. The source made the active and inactive calls. Unless noted, calls come from the whole dose curve; as a rule, active = well fitted curve in the direction sought with a large enough effect in the repeat runs; inconclusive = weak or mixed curves; inactive = no such curve, though single readings can be large; an effect the other way counts as inactive or inconclusive.

Experiments:
[1] = qHTS assay to test for compound auto fluorescence at 535 nm (green) in HEK293 cells (AID 720680)
[2] = qHTS assay to test for compound auto fluorescence at 460 nm (blue) in HEK293 cell free culture (AID 720681)
How it was run: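 Blue fluorescence (Ex 405/Em 460 nm, triamterene-equivalent) was read immediately after pin transfer of compound or DMSO into medium (DMEM, 10% FBS) without cells.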

[3] = qHTS assay to test for compound auto fluorescence at 535 nm (green) in HEK293 cell free culture (AID 720682)
How it was run: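 Green-channel intensity (Ex/Em 485/535 nm) was recorded from compound-treated wells containing only DMEM with 10% FBS. Fluorescein provided the equivalency standard.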

[4] = qHTS assay to test for compound auto fluorescence at 590 nm (red) in HEK293 cell free culture (AID 720683)
How it was run: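 Red-channel autofluorescence of compounds in culture medium (DMEM, 10% FBS), no cells, measured at 540/590 nm. Rose Bengal sodium is the reference fluorophore for equivalence.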

[5] = qHTS assay to test for compound auto fluorescence at 590 nm (red) in HepG2 cell free culture (AID 720684)
How it was run: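 Cell-free; medium MEM + 10% FBS; compound or DMSO added by pintool; read Ex 540/Em 590 nm; Rose Bengal sodium as red reference fluorophore.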

[6] = qHTS assay to test for compound auto fluorescence at 460 nm (blue) in HepG2 cell free culture (AID 720685)
How it was run: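 Cell-free plates of MEM plus 10% FBS received 23 nL compound or DMSO vehicle; blue-channel (405/460 nm) intensity scored against triamterene as reference fluorophore.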

[7] = qHTS assay to test for compound auto fluorescence at 535 nm (green) in HepG2 cell free culture (AID 720686)
[8] = target: Glucocorticoid receptor (Homo sapiens) (UniProt P04150); assay: qHTS assay to identify small molecule agonists of the glucocorticoid receptor (GR) signaling pathway (AID 720691; active = well fitted activation curve with a large enough effect in the signal ratio in the repeat runs, not every such curve was filed as active; the % refers to the signal ratio; note: potency is the fitted concentration of half-maximal effect); settings: GR-bla HeLa, beta-lactamase reporter ratio, 18 h; activation: at 62.4 µM (top of the series)
Sequence of Glucocorticoid receptor (Homo sapiens) (P04150 whole entry, looked up): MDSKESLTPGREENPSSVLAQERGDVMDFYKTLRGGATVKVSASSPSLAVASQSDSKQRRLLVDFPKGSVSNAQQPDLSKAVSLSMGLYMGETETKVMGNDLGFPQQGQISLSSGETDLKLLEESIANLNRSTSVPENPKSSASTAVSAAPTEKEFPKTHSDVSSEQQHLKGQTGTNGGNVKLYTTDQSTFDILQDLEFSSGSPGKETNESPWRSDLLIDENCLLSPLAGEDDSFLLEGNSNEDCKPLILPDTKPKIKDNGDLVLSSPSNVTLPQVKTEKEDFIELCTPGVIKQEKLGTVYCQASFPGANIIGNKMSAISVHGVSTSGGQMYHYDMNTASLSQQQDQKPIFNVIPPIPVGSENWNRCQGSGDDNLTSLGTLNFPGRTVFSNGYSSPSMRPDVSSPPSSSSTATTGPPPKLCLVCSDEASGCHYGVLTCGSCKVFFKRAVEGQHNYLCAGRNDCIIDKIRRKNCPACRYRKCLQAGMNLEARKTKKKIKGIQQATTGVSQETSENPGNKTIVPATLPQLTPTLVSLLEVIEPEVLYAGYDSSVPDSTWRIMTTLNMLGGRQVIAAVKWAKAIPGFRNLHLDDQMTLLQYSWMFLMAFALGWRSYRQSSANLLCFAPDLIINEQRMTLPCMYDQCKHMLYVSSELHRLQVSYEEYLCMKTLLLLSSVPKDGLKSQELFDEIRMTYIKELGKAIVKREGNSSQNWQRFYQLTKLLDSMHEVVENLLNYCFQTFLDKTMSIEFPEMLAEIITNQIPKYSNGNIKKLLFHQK
How it was run: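 Agonist-mode qHTS in HeLa cells stably expressing a glucocorticoid-response-element beta-lactamase reporter. Fluorescence intensity read with FRET substrate (2 h, room temperature) after 18 h compound treatment at 37 C.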

[9] = target: Glucocorticoid receptor (Homo sapiens) (UniProt P04150); assay: qHTS assay to identify small molecule antagonists of the glucocorticoid receptor (GR) signaling pathway (AID 720692; active = well fitted inhibition curve with a large enough effect in the signal ratio in the repeat runs, not every such curve was filed as active; the % refers to the signal ratio)
How it was run: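 Inhibition of dexamethasone-driven (5 nM final) beta-lactamase expression was measured in GRE-reporter HeLa cells over 18 h at 37C. Fluorescence was read after 2 h with the B/G FRET substrate at room temperature.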

[10] = qHTS assay to identify small molecule antagonists of the glucocorticoid receptor (GR) signaling pathway - cell viability counter screen (AID 720693); note: nearly all actives have a fitted effect of over 55% in size
[11] = qHTS assay for identifying genotoxic compounds that show differential cytotoxicity against isogenic chicken DT40 cell lines with known DNA damage response pathways - wild type cell line (AID 743012); note: nearly all actives have a fitted effect of over 60% in size; note: potency is the fitted concentration of half-maximal effect
How it was run: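 Viability by ATP luminescence (CellTiter-Glo, 30 min RT) after 40 h compound treatment at 37 C/5% CO2, using 300 parental DNA repair-proficient DT40 cells per well.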

[12] = qHTS assay for identifying genotoxic compounds that show differential cytotoxicity against isogenic chicken DT40 cell lines with known DNA damage response pathways - Rad54/Ku70 mutant cell line (AID 743015); note: nearly all actives have a fitted effect of over 60% in size; note: potency is the fitted concentration of half-maximal effect
[13] = qHTS assay to identify small molecule antagonists of the androgen receptor (AR) signaling pathway - cell viability counter screen (AID 743033; note: nearly all actives have a fitted effect of over 45% in size; note: potency is the fitted concentration of half-maximal effect)
[14] = qHTS assay to identify small molecule antagonists of the androgen receptor (AR) signaling pathway using the MDA cell line - cell viability counter screen (AID 743041; note: nearly all actives have a fitted effect of over 45% in size)
How it was run: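 Viability read by CellTiter-Fluor fluorescence in the same wells as the antagonist screen, added after 15.5 h of a 16 h, 37C exposure. Human breast carcinoma MDA-kb2 AR-luc cells, compounds co-dosed with agonist R1881.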

[15] = qHTS assay to test for compound auto fluorescence at 460 nm (blue) in HepG2 cells (AID 720687)
How it was run: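 Blue-channel autofluorescence (Ex/Em 405/460 nm, triamterene-equivalent) was measured after 1 hr compound exposure at 37 C, 5% CO2. Cells were HepG2, plated overnight at 37 C in MEM plus 10% FBS.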

[16] = qHTS assay for identifying genotoxic compounds that show differential cytotoxicity against isogenic chicken DT40 cell lines with known DNA damage response pathways - Rev3 mutant cell line (AID 743014); note: nearly all actives have a fitted effect of over 55% in size; note: potency is the fitted concentration of half-maximal effect
[17] = target: Androgen receptor (Homo sapiens) (UniProt P10275); assay: qHTS assay to identify small molecule agonists of the androgen receptor (AR) signaling pathway (AID 743036; active = well fitted activation curve with a large enough effect in the signal ratio in the repeat runs, with a control signal flat, not every such curve was filed as active; the % refers to the signal ratio)
Sequence of Androgen receptor (Homo sapiens) (P10275 whole entry, looked up): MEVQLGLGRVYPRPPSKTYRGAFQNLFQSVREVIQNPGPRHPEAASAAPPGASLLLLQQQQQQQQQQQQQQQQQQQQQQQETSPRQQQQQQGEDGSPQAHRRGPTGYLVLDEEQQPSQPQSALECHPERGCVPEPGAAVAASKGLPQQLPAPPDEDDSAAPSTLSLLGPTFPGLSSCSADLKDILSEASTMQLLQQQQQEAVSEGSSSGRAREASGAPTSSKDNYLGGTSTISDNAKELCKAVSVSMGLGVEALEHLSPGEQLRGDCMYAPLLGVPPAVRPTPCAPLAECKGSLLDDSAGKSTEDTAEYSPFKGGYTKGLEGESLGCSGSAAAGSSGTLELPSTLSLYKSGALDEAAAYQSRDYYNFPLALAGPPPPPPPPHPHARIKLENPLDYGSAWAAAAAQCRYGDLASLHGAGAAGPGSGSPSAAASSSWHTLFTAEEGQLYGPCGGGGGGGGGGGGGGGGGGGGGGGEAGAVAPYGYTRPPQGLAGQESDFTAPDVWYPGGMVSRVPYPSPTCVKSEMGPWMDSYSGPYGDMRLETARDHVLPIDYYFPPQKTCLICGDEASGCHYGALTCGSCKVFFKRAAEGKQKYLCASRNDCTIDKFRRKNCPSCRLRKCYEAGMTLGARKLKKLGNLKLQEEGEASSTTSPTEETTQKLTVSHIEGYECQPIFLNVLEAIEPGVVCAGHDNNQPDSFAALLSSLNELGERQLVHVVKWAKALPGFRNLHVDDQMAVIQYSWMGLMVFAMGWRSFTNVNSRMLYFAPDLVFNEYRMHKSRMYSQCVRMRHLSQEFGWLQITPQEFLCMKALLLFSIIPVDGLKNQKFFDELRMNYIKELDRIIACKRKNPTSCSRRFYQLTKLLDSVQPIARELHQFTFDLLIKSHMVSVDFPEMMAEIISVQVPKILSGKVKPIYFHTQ
How it was run: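 Cell-based FRET reporter assay: HEK293 line with a UAS-beta-lactamase construct, compounds added in DMSO, 16 h exposure at 37C, then 2 h substrate step at room temperature and fluorescence intensity read.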

[18] = target: Androgen receptor (Homo sapiens) (UniProt P10275); assay: qHTS assay to identify small molecule agonists of the androgen receptor (AR) signaling pathway using the MDA cell line (AID 743040; note: nearly all actives have a fitted effect of over 20% in size)
How it was run: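 Luciferase agonist assay: 16 h compound exposure at 37C without CO2 in MDA-kb2 AR-luc cells, whose MMTV promoter responds to both AR and GR. Luminescence measured after 30 min room-temperature incubation with ONE-Glo.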

[19] = target: Androgen receptor (Homo sapiens) (UniProt P10275); assay: qHTS assay to identify small molecule antagonists of the androgen receptor (AR) signaling pathway using the MDA cell line (AID 743042; note: nearly all actives have a fitted effect of over 55% in size; note: potency is the fitted concentration of half-maximal effect)
How it was run: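 Antagonist mode: compounds plus R1881 agonist added to MDA-kb2 AR-luc cells, incubated 16 h at 37C. Luciferase reporter luminescence quantified, with multiplexed CellTiter-Fluor readout for cell viability.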

[20] = target: Androgen receptor (Homo sapiens) (UniProt P10275); assay: qHTS assay to identify small molecule antagonists of the androgen receptor (AR) signaling pathway (AID 743035; active = well fitted inhibition curve with a large enough effect in the signal ratio in the repeat runs, not every such curve was filed as active; the % refers to the signal ratio; note: potency is the fitted concentration of half-maximal effect)
How it was run: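 Antagonist mode: AR-bla HEK293 cells co-treated with test compounds and agonist R1881 for 16 h at 37C, 5% CO2. Beta-lactamase activity read as FRET fluorescence after 2 h room-temperature substrate loading.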

## NCCCC(=O)O
[1]
  outcome: inactive
[2]
  Potency: inactive
[3]
  outcome: inactive
[4]
  outcome: inactive
[5]
  outcome: inactive
[6]
  Potency: inactive
[7]
  Potency: inactive
[8]
  Potency: inactive
[9]
  Potency: inactive
[10]
  Potency: inactive
[11]
  Potency: inactive
[12]
  Potency: inactive
[13]
  Potency: inactive
[14]
  Potency: inactive

## C/C(=C(/CCO)SSCC1CCCO1)N(C=O)Cc1cnc(C)nc1N (stereo not given)
[1]
  outcome: inactive
[2]
  Potency: inactive
[3]
  outcome: inactive
[4]
  outcome: inactive
[5]
  outcome: inactive
[6]
  Potency: inactive
[15]
  Potency: inactive
[8]
  Potency: inactive and 21.3 µM (active)
[9]
  Potency: inactive
[10]
  Potency: inactive
[11]
  Potency: 23.7 µM (active) and 11.9 µM (active)
[16]
  Potency: 23.7 µM (active)
[12]
  Potency: 26.6 µM (active)
[13]
  Potency: inactive
[14]
  Potency: inactive

## NCC[C@H](O)C(=O)N[C@@H]1C[C@H](N)[C@@H](O[C@H]2O[C@H](CN)CC[C@H]2N)[C@H](O)[C@H]1O[C@H]1O[C@H](CO)[C@@H](O)[C@H](N)[C@H]1O
[1]
  outcome: inactive
[2]
  Potency: inactive
[3]
  outcome: inactive
[4]
  outcome: inactive
[5]
  outcome: inactive
[6]
  Potency: inactive
[7]
  Potency: inactive
[15]
  Potency: inactive
[10]
  Potency: inactive
[16]
  Potency: inactive
[12]
  Potency: inactive
[13]
  Potency: inactive
[14]
  Potency: inactive

## N=C(N)c1ccc(/C=C/c2ccc(C(=N)N)cc2O)cc1
[1]
  outcome: inactive
[2]
  Potency: inactive
[3]
  outcome: inactive
[4]
  outcome: inactive
[5]
  outcome: inactive
[6]
  Potency: inactive
[7]
  Potency: inactive
[15]
  Potency: inactive
[10]
  Potency: inactive
[13]
  Potency: inactive
[14]
  Potency: inactive

## CCCCCN=C(N)N/N=C/c1c[nH]c2ccc(OC)cc12
[1]
  outcome: inactive
[2]
  Potency: inactive
[3]
  outcome: inactive
[4]
  outcome: inactive
[5]
  outcome: inactive
[6]
  Potency: inactive
[7]
  Potency: inactive
[8]
  Potency: inactive
[9]
  Potency: inactive
[10]
  Potency: inactive
[11]
  Potency: inactive
[16]
  Potency: inactive
[13]
  Potency: inactive
[14]
  Potency: inactive

## C=C1[C@H](CO)[C@@H](O)C[C@@H]1n1cnc2c(=O)[nH]c(N)nc21
[1]
  outcome: inactive
[2]
  Potency: inactive
[3]
  outcome: inactive
[4]
  outcome: inactive
[5]
  outcome: inactive
[6]
  Potency: inactive
[15]
  Potency: inactive
[8]
  Potency: inactive
[9]
  Potency: inactive
[10]
  Potency: inactive
[11]
  Potency: 0.0237 µM (active)
[16]
  Potency: 0.0237 µM (active)
[12]
  Potency: 0.0335 µM (active)
[13]
  Potency: inactive
[17]
  Potency: inactive
[18]
  Potency: inactive
[14]
  Potency: inactive
[19]
  Potency: inactive

## CC[C@@]1([C@@H]2O[C@@H]([C@H]3O[C@@](O)(CO)[C@H](C)C[C@@H]3C)C[C@@H]2C)CC[C@H]([C@]2(C)CC[C@]3(C[C@H](O)[C@@H](C)[C@@H]([C@@H](C)[C@@H](OC)[C@H](C)C(=O)O)O3)O2)O1 (stereo in doubt)
[1]
  outcome: inactive
[2]
  Potency: inactive
[3]
  outcome: inactive
[4]
  outcome: inactive
[5]
  outcome: inactive
[6]
  Potency: inactive
[7]
  Potency: inactive
[15]
  Potency: inactive
[10]
  Potency: inactive
[16]
  Potency: 376 nM (active) and 531 nM (active)
[12]
  Potency: 531 nM (active) and 596 nM (active)

## c1ccc(-n2cnnn2)cc1
[1]
  outcome: inactive
[2]
  Potency: inactive
[3]
  outcome: inactive
[4]
  outcome: inactive
[5]
  outcome: inactive
[6]
  Potency: inactive
[7]
  Potency: inactive
[8]
  Potency: inactive
[9]
  Potency: inactive
[10]
  Potency: inactive
[11]
  Potency: inactive
[12]
  Potency: inactive
[13]
  Potency: inactive
[14]
  Potency: inactive

## Clc1nc(C(Cl)(Cl)Cl)c(Cl)c(Cl)c1Cl
[1]
  outcome: inactive
[2]
  Potency: inactive
[3]
  outcome: inactive
[4]
  outcome: inactive
[5]
  outcome: inactive
[6]
  Potency: inactive
[7]
  Potency: inactive
[15]
  Potency: inactive
[11]
  Potency: 21.7 µM (active)
[16]
  Potency: 19.3 µM (active)
[12]
  Potency: 27.3 µM (active)

## N[C@H](C(=O)O)[C@@H]1CC(Cl)=NO1
[1]
  outcome: inactive
[2]
  Potency: inactive
[3]
  outcome: inactive
[4]
  outcome: inactive
[5]
  outcome: inactive
[6]
  Potency: inactive
[7]
  Potency: inactive
[11]
  Potency: 2.66 µM (active)
[16]
  Potency: 2.66 µM (active)
[12]
  Potency: 2.98 µM (active)
[14]
  Potency: inactive

## Cc1ccc(C(C)(C)c2ccc(C)cc2)cc1
[1]
  outcome: inactive
[2]
  Potency: inactive
[3]
  outcome: inactive
[4]
  outcome: inactive
[5]
  outcome: inactive
[6]
  Potency: inactive
[7]
  Potency: inactive
[8]
  Potency: inactive
[9]
  Potency: inactive
[10]
  Potency: inactive
[11]
  Potency: inactive
[16]
  Potency: inactive
[13]
  Potency: inactive
[14]
  Potency: inactive

## CN[C@H]1CC[C@@H](c2ccc(Cl)c(Cl)c2)c2ccc(S(N)(=O)=O)cc21
[1]
  outcome: inactive
[2]
  Potency: inactive
[3]
  outcome: inactive
[4]
  outcome: inactive
[5]
  outcome: inactive
[6]
  Potency: inactive
[7]
  Potency: inactive
[15]
  Potency: inactive
[11]
  Potency: 13.7 µM (active)
[16]
  Potency: 13.7 µM (active)
[12]
  Potency: 13.7 µM (active)
[13]
  Potency: 54.9 µM (active)
[17]
  Potency: inactive
[18]
  Potency: inactive
[19]
  Potency: 68.6 µM (active)

## CNC(=O)OCc1cccc(COC(=O)NC)n1
[1]
  outcome: inactive
[2]
  Potency: inactive
[3]
  outcome: inactive
[4]
  outcome: inactive
[5]
  outcome: inactive
[6]
  Potency: inactive
[7]
  Potency: inactive
[8]
  Potency: inactive
[9]
  Potency: inactive
[10]
  Potency: inactive
[11]
  Potency: inactive
[16]
  Potency: inactive
[12]
  Potency: inactive
[13]
  Potency: inactive
[14]
  Potency: inactive

## C=CCc1cc(S(=O)(=O)c2ccc(O)c(CC=C)c2)ccc1O
[1]
  outcome: inactive
[2]
  Potency: inactive
[3]
  outcome: inactive
[4]
  outcome: inactive
[5]
  outcome: inactive
[6]
  Potency: inactive
[15]
  Potency: inactive
[8]
  Potency: inactive
[11]
  Potency: 30.6 µM (active)
[16]
  Potency: 68.6 µM (active)
[12]
  Potency: 54.5 µM (active)
[20]
  Potency: 38.9 µM (active)
[17]
  Potency: inactive
[19]
  Potency: 61.1 µM (active)
